# Data published in PubChem BioAssay (NCATS).
# Records with an inconclusive call do not appear. Entries that show only a call come without a potency. Unmarked numbers belong to inactive results. Active and inactive are the calls of the source. The call rests on the fitted dose curve; in most records, active means well fitted inhibition curve with a large enough effect; inconclusive means small, poorly fitted or top-dose-only effect; inactive means flat fitted curve, though single readings scatter.
# What was measured:
# PC49 = experiment: qHTS profiling for inhibitors of Plasmodium falciparum proliferation (AID 504749); further: potency means the concentration at half of the fitted maximal effect; settings: P. falciparum in erythrocytes, SYBR Green DNA, 72 h; series mostly up to 28.7 µM
# Method in brief: (§1)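 P. falciparum-infected erythrocytes (0.3% parasitemia, 2.5% hematocrit) incubated with compound 72 h at 37 C, 5% CO2. Parasite DNA detected by SYBR Green after lysis, overnight at room temperature; normalised to 0.29 uM artemisinin and DMSO.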
# SC27B = experiment: as above; settings: P. falciparum in erythrocytes, SYBR Green DNA, 72 h; series mostly up to 28.7 µM
# Method in brief: as §1
# TAB109 = experiment: as above; settings: P. falciparum in erythrocytes, SYBR Green DNA, 72 h; series mostly up to 28.7 µM
# Method in brief: as §1
# TAB113 = experiment: as above; settings: P. falciparum in erythrocytes, SYBR Green DNA, 72 h; series mostly up to 28.7 µM
# Method in brief: as §1
# TAB165 = experiment: as above; settings: P. falciparum in erythrocytes, SYBR Green DNA, 72 h; series mostly up to 28.7 µM
# Method in brief: as §1
# CRL-7250 = normal cell line; experiment: Cytotoxic Profiling of Annotated Libraries Using Quantitative High-Throughput Screening (AID 1296008); settings: Five cell lines viability, CellTiter-Glo ATP luminescence, 48-72 h; stronger effect = lower value
# Method in brief: (§2)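 Cells exposed to compounds for 48 or 72 hr at 37 degrees Celsius. Viability read as ATP-coupled luminescence with CellTiter-Glo after 10 min at room temperature.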
# HEK293 = experiment: as above; settings: Five cell lines viability, CellTiter-Glo ATP luminescence, 48-72 h; stronger effect = lower value
# Method in brief: as §2
# HaCat [1] = experiment: as above; settings: Five cell lines viability, CellTiter-Glo ATP luminescence, 48-72 h; stronger effect = lower value
# Method in brief: as §2
# KB-3-1 = experiment: as above; settings: Five cell lines viability, CellTiter-Glo ATP luminescence, 48-72 h, stronger effect = lower value
# Method in brief: as §2
# NIH3T3 [2] = experiment: as above; settings: Five cell lines viability, CellTiter-Glo ATP luminescence, 48-72 h; stronger effect = lower value
# Method in brief: as §2
# HACAT [3] = experiment: qHTS assay to identify novel small-molecules to repurpose for Merkel cell carcinoma treatment (AID 1296009); settings: MCC and control cell lines, CellTiter-Glo viability, 72 h; at 44.8 µM (top of the series) unless noted
# Method in brief: (§3)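 Cells were treated for 72 hr at 37 degree celsius with compounds in 8- or 11-point dose response. Viability was read by CellTiter-Glo luminescence, normalized to no-cell (cytotoxicity) and DMSO controls.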
# HEK293T = experiment: as above; settings: MCC and control cell lines, CellTiter-Glo viability, 72 h; at 44.8 µM (top of the series) unless noted
# Method in brief: as §3
# MCC-13 = experiment: as above; settings: MCC and control cell lines, CellTiter-Glo viability, 72 h; series mostly up to 46 µM
# Method in brief: as §3
# MCC-26 = experiment: as above; settings: MCC and control cell lines, CellTiter-Glo viability, 72 h; series mostly up to 46 µM
# Method in brief: as §3
# MKL-1 = experiment: as above; settings: MCC and control cell lines, CellTiter-Glo viability, 72 h; series mostly up to 46 µM
# Method in brief: as §3
# UISO = experiment: as above; settings: MCC and control cell lines, CellTiter-Glo viability, 72 h; series mostly up to 46 µM
# Method in brief: as §3
# WaGa = experiment: as above; settings: MCC and control cell lines, CellTiter-Glo viability, 72 h; series mostly up to 46 µM
# Method in brief: as §3
# W2 = experiment: qHTS profiling for inhibitors of Plasmodium falciparum proliferation (AID 504749); further: potency means the concentration at half of the fitted maximal effect; settings: P. falciparum in erythrocytes, SYBR Green DNA, 72 h; series mostly up to 28.7 µM
# Method in brief: as §1
# MKL-2 = experiment: qHTS assay to identify novel small-molecules to repurpose for Merkel cell carcinoma treatment (AID 1296009); settings: MCC and control cell lines, CellTiter-Glo viability, 72 h; series mostly up to 46 µM
# Method in brief: as §3
# NIH3T3 [4] = experiment: as above; settings: MCC and control cell lines, CellTiter-Glo viability, 72 h; at 44.8 µM (top of the series) unless noted
# Method in brief: as §3
# Further: nearly all actives have a fitted effect of over 60% in size.
smiles,measurement,setting,value
CC1CC(OC(=O)c2ccccc2O)CC(C)(C)C1 (configuration not stated),Potency,PC49,inactive
same,Potency,SC27B,inactive
same,Potency,TAB109,inactive
same,Potency,TAB113,inactive
same,Potency,TAB165,inactive
same,max response,CRL-7250,-4.46%
same,outcome,HEK293,inactive
same,outcome,HaCat [1],inactive
same,max response,KB-3-1,-9.15%
same,max response,NIH3T3 [2],-4.04%
same,outcome,HACAT [3],inactive
same,outcome,HEK293T,inactive
same,outcome,MCC-13,inactive
same,outcome,MCC-26,inactive
same,outcome,MKL-1,inactive
same,outcome,UISO,inactive
same,outcome,WaGa,inactive
COc1nccnc1NS(=O)(=O)c1ccc(N)cc1,Potency,PC49,inactive
same,Potency,SC27B,inactive
same,Potency,TAB109,inactive
same,Potency,TAB113,inactive
same,Potency,TAB165,inactive
same,Potency,W2,inactive
same,max response,CRL-7250,3.15%
same,max response,HEK293,4.9%
same,outcome,HaCat [1],inactive
same,max response,KB-3-1,-12%
same,outcome,NIH3T3 [2],inactive
same,outcome,HACAT [3],inactive
same,outcome,MCC-13,inactive
same,outcome,MCC-26,inactive
same,outcome,MKL-1,inactive
same,outcome,MKL-2,inactive
same,outcome,NIH3T3 [4],inactive
same,outcome,UISO,inactive
same,outcome,WaGa,inactive
CC(=O)OCC(=O)[C@@]1(O)CC[C@H]2[C@@H]3CCC4=CC(=O)C=C[C@]4(C)[C@@]3(F)[C@@H](O)C[C@@]21C,max response,CRL-7250,2.22%
same,outcome,HEK293,inactive
same,outcome,HaCat [1],inactive
same,max response,KB-3-1,29.8%
same,max response,NIH3T3 [2],0.516%
same,outcome,HACAT [3],inactive
same,outcome,HEK293T,inactive
same,outcome,MCC-13,inactive
same,outcome,MCC-26,inactive
same,outcome,MKL-1,inactive
same,outcome,MKL-2,inactive
same,outcome,UISO,inactive
same,outcome,WaGa,inactive
COc1ccccc1OCC(O)CO (configuration not stated),outcome,CRL-7250,inactive
same,max response,HEK293,-2.29%
same,outcome,HaCat [1],inactive
same,max response,KB-3-1,4.34%
same,outcome,NIH3T3 [2],inactive
same,outcome,HACAT [3],inactive
same,outcome,MCC-13,inactive
same,outcome,MCC-26,inactive
same,outcome,MKL-1,inactive
same,outcome,MKL-2,inactive
same,outcome,NIH3T3 [4],inactive
same,outcome,UISO,inactive
same,outcome,WaGa,inactive
O=C(NCCCN1CCOCC1)c1ccc(Cl)cc1,Potency,PC49,inactive
same,Potency,SC27B,inactive
same,Potency,TAB109,inactive
same,Potency,TAB113,inactive
same,Potency,TAB165,inactive
same,Potency,W2,inactive
same,max response,CRL-7250,-10.4%
same,max response,HEK293,1.26%
same,outcome,HaCat [1],inactive
same,max response,KB-3-1,1.85%
same,outcome,NIH3T3 [2],inactive
same,outcome,HACAT [3],inactive
same,outcome,MCC-13,inactive
same,outcome,MCC-26,inactive
same,outcome,MKL-1,inactive
same,outcome,MKL-2,inactive
same,outcome,NIH3T3 [4],inactive
same,outcome,UISO,inactive
same,outcome,WaGa,inactive
CC1(C)S[C@@H]2[C@H](N=CN3CCCCCC3)C(=O)N2[C@H]1C(=O)O,max response,CRL-7250,-6.32%
same,max response,HEK293,-2.19%
same,outcome,HaCat [1],inactive
same,max response,KB-3-1,-4.82%
same,outcome,NIH3T3 [2],inactive
same,outcome,HACAT [3],inactive
same,outcome,MCC-13,inactive
same,outcome,MCC-26,inactive
same,outcome,MKL-1,inactive
same,outcome,MKL-2,inactive
same,outcome,NIH3T3 [4],inactive
same,outcome,UISO,inactive
same,outcome,WaGa,inactive
CN1CCCN=C1COC(=O)C(O)(c1ccccc1)C1CCCCC1 (configuration not stated),Potency,PC49,inactive
same,Potency,SC27B,inactive
same,Potency,TAB109,inactive
same,Potency,TAB113,inactive
same,Potency,TAB165,inactive
same,Potency,W2,inactive
same,max response,CRL-7250,-8.2%
same,max response,HEK293,-8.47%
same,outcome,HaCat [1],inactive
same,max response,KB-3-1,-13.9%
same,outcome,NIH3T3 [2],inactive
same,outcome,HACAT [3],inactive
same,outcome,MCC-13,inactive
same,outcome,MCC-26,inactive
same,outcome,MKL-1,inactive
same,outcome,MKL-2,inactive
same,outcome,NIH3T3 [4],inactive
same,outcome,UISO,inactive
same,outcome,WaGa,inactive
COC(=O)c1cccnc1,Potency,SC27B,inactive
same,Potency,TAB109,inactive
same,Potency,TAB113,inactive
same,Potency,TAB165,inactive
same,Potency,W2,inactive
same,max response,CRL-7250,-1.99%
same,outcome,HEK293,inactive
same,outcome,HaCat [1],inactive
same,max response,KB-3-1,10%
same,max response,NIH3T3 [2],0.586%
same,outcome,HACAT [3],inactive
same,outcome,HEK293T,inactive
same,outcome,MCC-13,inactive
same,outcome,MCC-26,inactive
same,outcome,MKL-1,inactive
same,outcome,MKL-2,inactive
same,outcome,UISO,inactive
same,outcome,WaGa,inactive
FC(F)(F)C(Cl)Br (configuration not stated),Potency,PC49,inactive
same,Potency,SC27B,inactive
same,Potency,TAB109,inactive
same,Potency,TAB113,inactive
same,Potency,TAB165,inactive
same,max response,CRL-7250,3.98%
same,max response,HEK293,0.482%
same,outcome,HaCat [1],inactive
same,max response,KB-3-1,-3.43%
same,outcome,NIH3T3 [2],inactive
same,outcome,HACAT [3],inactive
same,outcome,MCC-13,inactive
same,outcome,MCC-26,inactive
same,outcome,MKL-1,inactive
same,outcome,MKL-2,inactive
same,outcome,NIH3T3 [4],inactive
same,outcome,UISO,inactive
same,outcome,WaGa,inactive
Cc1onc(-c2ccccc2)c1-c1ccc(S(N)(=O)=O)cc1,Potency,PC49,inactive
same,Potency,SC27B,inactive
same,Potency,TAB109,inactive
same,Potency,TAB113,inactive
same,Potency,TAB165,inactive
same,Potency,W2,inactive
same,outcome,CRL-7250,inactive
same,max response,HEK293,-13.2%
same,outcome,HaCat [1],inactive
same,max response,KB-3-1,6.03%
same,outcome,NIH3T3 [2],inactive
same,outcome,HACAT [3],inactive
same,outcome,MCC-13,inactive
same,outcome,MCC-26,inactive
same,outcome,MKL-1,inactive
same,outcome,MKL-2,inactive
same,outcome,NIH3T3 [4],inactive
same,outcome,UISO,inactive
same,outcome,WaGa,inactive
CCCNC(C)C(=O)Nc1c(C)csc1C(=O)OC (configuration not stated),outcome,CRL-7250,inactive
same,max response,HEK293,-4.55%
same,outcome,HaCat [1],inactive
same,max response,KB-3-1,-16.9%
same,outcome,NIH3T3 [2],inactive
same,outcome,HACAT [3],inactive
same,outcome,MCC-13,inactive
same,outcome,MCC-26,inactive
same,outcome,MKL-1,inactive
same,outcome,MKL-2,inactive
same,outcome,NIH3T3 [4],inactive
same,outcome,UISO,inactive
same,outcome,WaGa,inactive
CC(C)NC[C@@H](O)COc1ccc(CC(N)=O)cc1,max response,CRL-7250,-2.68%
same,outcome,HEK293,inactive
same,outcome,HaCat [1],inactive
same,max response,KB-3-1,3.62%
same,max response,NIH3T3 [2],-2.96%
same,outcome,HACAT [3],inactive
same,outcome,HEK293T,inactive
same,outcome,MCC-13,inactive
same,outcome,MCC-26,inactive
same,outcome,MKL-1,inactive
same,outcome,MKL-2,inactive
same,outcome,UISO,inactive
same,outcome,WaGa,inactive
COc1ccc(NS(=O)(=O)c2ccc(N)cc2)nn1,Potency,PC49,inactive
same,Potency,SC27B,inactive
same,Potency,TAB109,inactive
same,Potency,TAB113,inactive
same,Potency,TAB165,inactive
same,Potency,W2,inactive
same,max response,CRL-7250,3.69%
same,outcome,HEK293,inactive
same,outcome,HaCat [1],inactive
same,max response,KB-3-1,14.2%
same,max response,NIH3T3 [2],-9.1%
same,outcome,HACAT [3],inactive
same,outcome,HEK293T,inactive
same,outcome,MCC-13,inactive
same,outcome,MCC-26,inactive
same,outcome,MKL-1,inactive
same,outcome,MKL-2,inactive
same,outcome,UISO,inactive
same,outcome,WaGa,inactive
O=C1C(c2[nH]c3ccccc3c2O)=Nc2ccccc21,Potency,PC49,inactive
same,Potency,TAB165,14.1 µM (active)
same,max response,CRL-7250,1.26%
same,outcome,HEK293,inactive
same,outcome,HaCat [1],inactive
same,max response,KB-3-1,4.4%
same,max response,NIH3T3 [2],4.36%
same,outcome,HACAT [3],inactive
same,outcome,HEK293T,inactive
same,outcome,MCC-13,inactive
same,outcome,MCC-26,inactive
same,outcome,MKL-1,inactive
same,outcome,MKL-2,inactive
same,outcome,WaGa,inactive
